SW480 rerep: DNA re-replication induction in SW480 cells. SW480 DNA re-replication, Hoechst DNA content imaging, 48 h. 1.8% of 340,000 active. Potency, µM (highest dose often 46.1 µM), most hits filed as activators; also: nearly all actives have a fitted effect of over 55% in size
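DNA re-replication was detected as more nuclei of elevated Hoechst intensity after 48 hr exposure to compound (23 nL pinned per well of 250 cells).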
HT1080 IDH1KD tx: toxicity to HT-1080 IDH1 knockdown cells (counter line) | HT-1080 IDH1 knockdown viability, ATP luminescence, 48 h | 2% of 360,000 active | Potency, µM (highest dose often 46.1 µM), most hits filed as cytotoxic
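After a 2 h attachment period, IDH1KD HT-1080 cells took pin-transferred compound for 48 h at 37 °C; ATP-based luminescence after 10 min room-temperature reagent incubation reported viability.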
HT1080NT lethal: kills 2HG-producing HT-1080-NT fibrosarcoma cells | HT-1080-NT fibrosarcoma viability, CellTiter-Glo ATP luminescence, 48 h | Potency, µM (top dose mostly 46.1 µM), hits mostly cytotoxic | 1.6% of 360,000 active;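 also: NT is the 2HG producing partner of a matched IDH1 knockdown line; nearly all actives have a fitted effect of over 55% in size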
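Viability by CellTiter-Glo luminescence after 48 h compound exposure at 37C of HT-1080-NT cells (750/well, RPMI, 5% FBS). % activity scaled between DMSO wells and medium-only wells, then curve-fitted and categorized by curve class.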
KB-V1 cytotox: kills drug-selected multidrug resistant KB-V1 cells; KB-V1 MDR cells viability, CellTiter-Glo, 72 h; Potency, µM (doses to about 46.1 µM), most hits filed as cytotoxic; 3.4% of 400,000 active; AID 1347076; also: nearly all actives have a fitted effect of over 60% in size
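In this primary screen, KB-V1 cells overexpressing P-gp are incubated with library compounds (lowest to highest concentration) for 72 h at 37 degrees C before a luminescent ATP viability read.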
MCF10A rerep: inducers of DNA re-replication in MCF 10A breast cells. MCF 10A DNA re-replication, Hoechst nuclear intensity, 48 h. Potency, µM (highest dose often 46.1 µM), usual class: activators. 2.9% of 350,000 active; also: nearly all actives have a fitted effect of over 50% in size
KB-3-1 cytotox: kills parental KB-3-1 adenocarcinoma cells. KB-3-1 viability, CellTiter-Glo ATP luminescence, 72 h. Potency, µM (series often up to 46.1 µM), most hits filed as cytotoxic. 1.4% of 400,000 active. AID 1347075; also: nearly all actives have a fitted effect of over 60% in size
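Multi-concentration cytotoxicity screen in KB-3-1 cells grown in DMEM lacking phenol red with 10% FBS. After 72 h at 37 °C with compound, ATP-dependent luminescence was recorded.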
Of the large screens only hits and unclear results are named; the others gave an inactive call. In the library only some 8% were active in any assay of this set; here they are far more common. Calls follow the shape of the dose curve; as a rule, active = well fitted curve in the direction sought with a large enough effect; inconclusive = small, poorly fitted or top-dose-only effect, or another doubt; inactive = no such curve, though single readings can be large; an effect the other way counts as inactive or inconclusive.

O=C(CSc1nnc2scc(-c3ccccc3)n12)N1CCCc2ccccc21	none
Cc1ccc(C2c3[nH]c4ccccc4c3C[C@H]3C(=O)N(c4ccccc4C(=O)NCCCN4CCOCC4)C(=O)N23)cc1 (some centres undefined)	HT1080 IDH1KD tx 29µM, HT1080NT lethal inconclusive, MCF10A rerep inconclusive
OCC1OC(n2ccc3c2ncn2ncnc32)C(O)C1O (centres undefined)	HT1080 IDH1KD tx 0.65µM, HT1080NT lethal 0.58µM, KB-V1 cytotox 0.65µM, KB-3-1 cytotox inconclusive (no result: SW480 rerep, MCF10A rerep)
CCOC1=C2CN(S(=O)(=O)c3ccc(C)cc3)C(c3cccc(Cl)c3)CC2N(S(=O)(=O)c2ccc(Cl)cc2)C(c2ccccc2)C1 (centres undefined)	KB-3-1 cytotox 5.17µM (no result: SW480 rerep, MCF10A rerep)
CCOc1ccccc1NC(=O)C1CCCN(C(=O)NCc2ccccc2)C1 (centres undefined)	KB-V1 cytotox 8.2µM
COc1ccc(Cl)cc1NC(=O)CNc1ccccc1CN(C)C1CCCCC1	HT1080 IDH1KD tx 16µM, HT1080NT lethal inconclusive, KB-V1 cytotox inconclusive
Cn1cc(/C=C2/SC(=O)N(c3ccccc3)C2=O)c2ccccc21	none
CCCCn1cc(S(=O)(=O)c2ccc(C)c(C)c2)c(=O)c2cc(F)c(N3CCN(C)CC3)cc21	none (no result: SW480 rerep, HT1080 IDH1KD tx, HT1080NT lethal, MCF10A rerep)
O=C(Oc1c(-c2ccccc2)oc2ccccc2c1=O)c1ccccc1	KB-V1 cytotox 12µM, MCF10A rerep inconclusive, KB-3-1 cytotox inconclusive
Cc1cc(N2CCN(c3ccc(F)cc3)CC2)n2nc(-c3ccc(Cl)cc3)nc2n1	KB-V1 cytotox inconclusive (no result: SW480 rerep, HT1080 IDH1KD tx, HT1080NT lethal, MCF10A rerep)
COc1ccccc1NC(=O)C1CCCCN1S(=O)(=O)c1ccc(F)cc1 (centres undefined)	KB-V1 cytotox 5.2µM
COc1ccc(C(=O)C=Cc2ccc3c(c2)OCO3)cc1OC	KB-V1 cytotox inconclusive, KB-3-1 cytotox inconclusive (no result: SW480 rerep, MCF10A rerep)
COc1ccc(-c2ncncc2-c2csc(C)n2)c(O)c1OC	none
Cc1ccc(Cl)cc1NC(=O)Nc1nnc(N2CCCC(C)C2)s1 (centres undefined)	none (no result: SW480 rerep, HT1080 IDH1KD tx, HT1080NT lethal, MCF10A rerep)
O=C(Nc1ccc(Cl)cc1C(=O)NCc1cccnc1)c1ccc(Cl)cc1Cl	SW480 rerep inconclusive, HT1080 IDH1KD tx inconclusive, HT1080NT lethal inconclusive, KB-V1 cytotox inconclusive, MCF10A rerep inconclusive, KB-3-1 cytotox 21µM
COc1nc(SC)nc(Cl)c1Cc1ccc(OC(C)C)cc1	none
Cc1cc(C(=O)CSc2nnnn2-c2ccccc2)c(C)n1-c1ccc2c(c1)OCO2	SW480 rerep inconclusive, KB-V1 cytotox 7.3µM, MCF10A rerep inconclusive, KB-3-1 cytotox inconclusive
Nc1cc(=O)[nH]c(SCCSc2cc(Cl)ccc2Cl)n1	KB-V1 cytotox 0.41µM, KB-3-1 cytotox 0.73µM
O=C(NC12CC3CC(CC(C3)C1)C2)N1CCN(C2CCCCC2)CC1	MCF10A rerep 2.06µM
CCCCNC(=O)C(CC)n1c(SCc2cccc(F)c2)nc2ccncc21 (centres undefined)	none (no result: SW480 rerep, HT1080 IDH1KD tx, HT1080NT lethal, MCF10A rerep)
COc1cc(/C=C2\SC(=Nc3ccc(O)cc3)NC2=O)cc(OC)c1O	SW480 rerep inconclusive, HT1080 IDH1KD tx inconclusive, HT1080NT lethal inconclusive, MCF10A rerep inconclusive, KB-3-1 cytotox inconclusive
COc1ccccc1/C=C/C(=O)c1ccc(NC(C)=O)cc1	HT1080 IDH1KD tx inconclusive, MCF10A rerep 16µM, KB-3-1 cytotox inconclusive
CCCCc1ccc(NC(=O)Nc2cc(C)nn2C)cc1	HT1080 IDH1KD tx inconclusive, HT1080NT lethal inconclusive, MCF10A rerep inconclusive, KB-3-1 cytotox 6.5µM
CCCCN1CC[C@H]2C=CC[C@@H](C(=O)NC3CCCCC3)[C@H]2C1=O	KB-V1 cytotox inconclusive (no result: SW480 rerep, HT1080 IDH1KD tx, HT1080NT lethal, MCF10A rerep)
Cc1ccc(NS(=O)(=O)c2cc3c(cc2C)OCC(=O)N3)cc1C	KB-V1 cytotox inconclusive (no result: SW480 rerep, HT1080 IDH1KD tx, HT1080NT lethal, MCF10A rerep)

Compound activity deposited in PubChem BioAssay by National Center for Advancing Translational Sciences (NCATS).
